For test [1], the target named is Tyrosine-protein kinase Fyn (Homo sapiens) (UniProt P06241). Particulars: at 1 µM.
For test [2], the target named is Tyrosine-protein kinase HCK (Homo sapiens) (UniProt P08631). The note with it: at 0.1 µM.
The target is the same in test [3]. The note with it: at 1 µM.
Test [4] concerns the target Insulin-like growth factor 1 receptor (Homo sapiens) (UniProt P08069). Particulars: at 0.1 µM.
Test [5] shares this target. The note with it: at 1 µM.
Test [6] deals with Insulin receptor (Homo sapiens) (UniProt P06213). The note with it: at 0.1 µM.
Test [7] has the same target. Particulars: at 1 µM.
The target in test [8] is Insulin receptor-related protein (Homo sapiens) (UniProt P14616). The note with it: at 0.1 µM.
Test [9] has the same target. The note with it: at 1 µM.
Test [10] concerns the target T1, Tyrosine-protein kinase ITK/TSK (Homo sapiens) (UniProt Q08881).
T1 sequence (whole entry): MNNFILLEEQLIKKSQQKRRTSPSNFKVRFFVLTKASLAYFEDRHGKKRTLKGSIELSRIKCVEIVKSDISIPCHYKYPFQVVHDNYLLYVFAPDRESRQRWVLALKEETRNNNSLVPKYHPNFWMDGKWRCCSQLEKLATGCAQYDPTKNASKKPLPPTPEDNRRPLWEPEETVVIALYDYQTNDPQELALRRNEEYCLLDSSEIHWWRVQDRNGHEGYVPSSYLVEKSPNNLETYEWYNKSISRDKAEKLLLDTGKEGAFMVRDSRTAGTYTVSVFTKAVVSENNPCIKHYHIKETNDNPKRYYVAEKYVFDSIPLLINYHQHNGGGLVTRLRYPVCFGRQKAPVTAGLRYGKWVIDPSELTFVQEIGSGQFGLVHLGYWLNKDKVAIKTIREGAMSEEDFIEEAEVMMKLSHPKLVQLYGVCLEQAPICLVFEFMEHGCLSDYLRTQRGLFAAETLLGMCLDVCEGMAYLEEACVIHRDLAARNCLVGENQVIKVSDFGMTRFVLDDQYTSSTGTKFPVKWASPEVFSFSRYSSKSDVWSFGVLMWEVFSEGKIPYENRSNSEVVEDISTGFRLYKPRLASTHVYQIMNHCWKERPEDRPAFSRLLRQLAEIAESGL
The note with it: at 0.1 µM.

The target of test [11] is T1, Tyrosine-protein kinase ITK/TSK (Homo sapiens). Particulars: at 1 µM.
Test [12] addresses Tyrosine-protein kinase JAK1 (Homo sapiens) (UniProt P23458). The note with it: at 0.1 µM.
For test [13] the target is unchanged. Particulars: at 1 µM.
Test [14] addresses Tyrosine-protein kinase JAK2 (Homo sapiens) (UniProt O60674). The note with it: at 0.1 µM.
Test [15] shares this target. Particulars: at 1 µM.
Test [16] concerns the target T2, Tyrosine-protein kinase JAK3 (Homo sapiens) (UniProt P52333).
T2 sequence (whole entry): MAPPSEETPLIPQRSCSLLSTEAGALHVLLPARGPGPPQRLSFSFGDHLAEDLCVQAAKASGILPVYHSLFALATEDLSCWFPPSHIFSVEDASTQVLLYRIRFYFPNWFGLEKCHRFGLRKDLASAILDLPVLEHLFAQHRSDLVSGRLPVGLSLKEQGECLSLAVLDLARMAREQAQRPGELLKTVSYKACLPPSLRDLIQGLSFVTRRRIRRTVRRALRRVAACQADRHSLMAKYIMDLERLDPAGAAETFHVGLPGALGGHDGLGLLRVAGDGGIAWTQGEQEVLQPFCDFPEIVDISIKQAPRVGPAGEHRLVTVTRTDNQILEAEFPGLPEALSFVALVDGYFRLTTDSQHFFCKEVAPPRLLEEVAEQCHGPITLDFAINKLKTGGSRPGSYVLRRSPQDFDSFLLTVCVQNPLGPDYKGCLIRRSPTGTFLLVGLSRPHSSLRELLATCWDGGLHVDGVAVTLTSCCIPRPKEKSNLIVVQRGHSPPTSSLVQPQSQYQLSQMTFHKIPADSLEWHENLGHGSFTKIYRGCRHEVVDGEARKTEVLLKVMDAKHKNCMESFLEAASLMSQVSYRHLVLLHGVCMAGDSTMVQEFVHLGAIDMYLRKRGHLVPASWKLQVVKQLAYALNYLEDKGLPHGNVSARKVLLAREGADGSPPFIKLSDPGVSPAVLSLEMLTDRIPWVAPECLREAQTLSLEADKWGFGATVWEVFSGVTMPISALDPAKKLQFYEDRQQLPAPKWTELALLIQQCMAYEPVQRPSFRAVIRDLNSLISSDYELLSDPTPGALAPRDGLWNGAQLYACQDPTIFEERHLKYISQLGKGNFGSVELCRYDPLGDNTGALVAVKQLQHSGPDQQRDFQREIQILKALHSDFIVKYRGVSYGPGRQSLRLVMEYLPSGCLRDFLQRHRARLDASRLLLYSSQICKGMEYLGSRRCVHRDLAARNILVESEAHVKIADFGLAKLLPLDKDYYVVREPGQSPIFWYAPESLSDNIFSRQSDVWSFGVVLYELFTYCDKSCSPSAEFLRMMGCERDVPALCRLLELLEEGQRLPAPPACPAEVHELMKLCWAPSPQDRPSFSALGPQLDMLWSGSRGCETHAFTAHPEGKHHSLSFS
The note with it: at 0.1 µM.

The target in test [17] is T2, Tyrosine-protein kinase JAK3 (Homo sapiens). The note with it: at 1 µM.
Test [18] concerns the target Vascular endothelial growth factor receptor 2 (Homo sapiens) (UniProt P35968). Particulars: at 0.1 µM.
Test [19] shares this target. Particulars: at 1 µM.
Test [20] concerns the target Mast/stem cell growth factor receptor Kit (Homo sapiens) (UniProt P10721). Particulars: at 0.1 µM.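 Note: values are mean inhibition of KIT, from the GSK PKIS dataset.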

Chain of Vascular endothelial growth factor receptor 2 (Homo sapiens) (P35968 whole entry): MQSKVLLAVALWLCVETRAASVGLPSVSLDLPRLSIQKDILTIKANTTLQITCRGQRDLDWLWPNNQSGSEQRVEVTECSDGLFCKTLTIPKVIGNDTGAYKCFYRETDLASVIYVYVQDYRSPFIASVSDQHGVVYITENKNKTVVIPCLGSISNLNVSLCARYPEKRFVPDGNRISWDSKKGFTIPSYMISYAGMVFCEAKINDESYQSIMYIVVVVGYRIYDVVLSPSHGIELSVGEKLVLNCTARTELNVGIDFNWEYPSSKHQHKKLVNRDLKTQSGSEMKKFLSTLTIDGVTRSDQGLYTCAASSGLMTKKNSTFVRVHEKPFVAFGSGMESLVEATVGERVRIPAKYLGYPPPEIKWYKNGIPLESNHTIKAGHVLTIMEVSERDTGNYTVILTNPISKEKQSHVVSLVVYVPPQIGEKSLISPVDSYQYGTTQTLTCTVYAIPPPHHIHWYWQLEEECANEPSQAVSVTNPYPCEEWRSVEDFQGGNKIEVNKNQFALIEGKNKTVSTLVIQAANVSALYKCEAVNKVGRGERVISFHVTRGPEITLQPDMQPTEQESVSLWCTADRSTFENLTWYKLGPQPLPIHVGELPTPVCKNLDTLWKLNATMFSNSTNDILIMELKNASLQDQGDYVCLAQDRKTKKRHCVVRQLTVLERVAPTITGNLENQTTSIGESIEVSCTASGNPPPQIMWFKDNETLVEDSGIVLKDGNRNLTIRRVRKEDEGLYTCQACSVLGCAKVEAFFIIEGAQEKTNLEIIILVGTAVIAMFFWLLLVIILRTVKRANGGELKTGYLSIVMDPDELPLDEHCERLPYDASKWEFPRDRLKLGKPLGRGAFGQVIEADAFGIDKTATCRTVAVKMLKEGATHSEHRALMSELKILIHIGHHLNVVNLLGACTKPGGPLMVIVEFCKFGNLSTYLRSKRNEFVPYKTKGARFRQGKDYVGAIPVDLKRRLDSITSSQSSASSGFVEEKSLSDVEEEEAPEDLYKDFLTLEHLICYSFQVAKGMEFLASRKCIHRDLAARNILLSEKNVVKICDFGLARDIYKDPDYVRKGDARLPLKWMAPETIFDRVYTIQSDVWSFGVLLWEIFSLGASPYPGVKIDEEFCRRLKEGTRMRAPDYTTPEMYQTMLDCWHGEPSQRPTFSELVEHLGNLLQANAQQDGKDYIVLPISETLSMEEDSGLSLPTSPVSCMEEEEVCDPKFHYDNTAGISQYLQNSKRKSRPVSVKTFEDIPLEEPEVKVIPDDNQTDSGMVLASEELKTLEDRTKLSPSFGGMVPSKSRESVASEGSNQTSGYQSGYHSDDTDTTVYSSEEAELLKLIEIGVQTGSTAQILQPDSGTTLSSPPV
Chain of Tyrosine-protein kinase JAK1 (Homo sapiens) (P23458 whole entry): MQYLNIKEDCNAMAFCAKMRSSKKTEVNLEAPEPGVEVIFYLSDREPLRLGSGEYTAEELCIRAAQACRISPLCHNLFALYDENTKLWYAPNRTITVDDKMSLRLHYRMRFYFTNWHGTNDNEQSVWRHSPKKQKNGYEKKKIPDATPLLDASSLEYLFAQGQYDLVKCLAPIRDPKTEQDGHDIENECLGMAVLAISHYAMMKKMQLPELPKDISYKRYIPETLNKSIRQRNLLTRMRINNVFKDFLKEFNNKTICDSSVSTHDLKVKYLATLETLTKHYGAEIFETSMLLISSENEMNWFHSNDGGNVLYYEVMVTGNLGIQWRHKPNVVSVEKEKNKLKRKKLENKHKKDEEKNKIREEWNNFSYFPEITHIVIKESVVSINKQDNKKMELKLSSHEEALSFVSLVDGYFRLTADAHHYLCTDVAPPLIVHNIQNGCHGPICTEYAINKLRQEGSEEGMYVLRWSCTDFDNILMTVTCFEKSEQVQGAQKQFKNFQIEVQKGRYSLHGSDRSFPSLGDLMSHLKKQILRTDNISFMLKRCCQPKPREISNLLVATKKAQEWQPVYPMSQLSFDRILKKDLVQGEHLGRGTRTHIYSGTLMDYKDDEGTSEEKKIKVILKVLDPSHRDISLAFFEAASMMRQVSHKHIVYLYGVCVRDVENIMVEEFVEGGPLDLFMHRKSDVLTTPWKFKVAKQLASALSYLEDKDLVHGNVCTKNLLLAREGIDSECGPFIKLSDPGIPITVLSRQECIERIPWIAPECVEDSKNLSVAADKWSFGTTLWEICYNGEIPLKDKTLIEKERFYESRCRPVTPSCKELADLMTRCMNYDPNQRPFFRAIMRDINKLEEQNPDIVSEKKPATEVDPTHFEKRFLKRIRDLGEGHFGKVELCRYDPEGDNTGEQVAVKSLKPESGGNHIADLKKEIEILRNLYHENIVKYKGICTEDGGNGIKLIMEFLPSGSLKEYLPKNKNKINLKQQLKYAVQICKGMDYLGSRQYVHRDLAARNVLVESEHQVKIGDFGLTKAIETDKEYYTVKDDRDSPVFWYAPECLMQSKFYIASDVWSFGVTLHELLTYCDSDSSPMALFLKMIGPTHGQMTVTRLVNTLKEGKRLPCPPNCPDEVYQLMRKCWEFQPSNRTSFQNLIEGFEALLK
Chain of Tyrosine-protein kinase Fyn (Homo sapiens) (P06241 2-537 limits assumed): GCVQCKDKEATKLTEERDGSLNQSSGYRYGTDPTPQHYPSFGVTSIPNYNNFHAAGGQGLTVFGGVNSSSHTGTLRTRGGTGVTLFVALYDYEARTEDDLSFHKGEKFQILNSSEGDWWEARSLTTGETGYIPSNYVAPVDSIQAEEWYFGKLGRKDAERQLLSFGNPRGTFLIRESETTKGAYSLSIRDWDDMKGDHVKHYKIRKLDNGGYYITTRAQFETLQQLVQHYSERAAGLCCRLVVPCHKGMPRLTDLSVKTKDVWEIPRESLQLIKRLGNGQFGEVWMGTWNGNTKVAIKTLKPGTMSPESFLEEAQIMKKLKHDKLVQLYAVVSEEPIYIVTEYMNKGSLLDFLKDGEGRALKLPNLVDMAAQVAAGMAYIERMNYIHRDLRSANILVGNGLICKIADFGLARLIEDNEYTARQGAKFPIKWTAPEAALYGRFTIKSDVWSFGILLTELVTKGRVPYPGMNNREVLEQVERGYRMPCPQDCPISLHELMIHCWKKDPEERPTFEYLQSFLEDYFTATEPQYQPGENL
Chain of Tyrosine-protein kinase HCK (Homo sapiens) (P08631 2-526 limits assumed): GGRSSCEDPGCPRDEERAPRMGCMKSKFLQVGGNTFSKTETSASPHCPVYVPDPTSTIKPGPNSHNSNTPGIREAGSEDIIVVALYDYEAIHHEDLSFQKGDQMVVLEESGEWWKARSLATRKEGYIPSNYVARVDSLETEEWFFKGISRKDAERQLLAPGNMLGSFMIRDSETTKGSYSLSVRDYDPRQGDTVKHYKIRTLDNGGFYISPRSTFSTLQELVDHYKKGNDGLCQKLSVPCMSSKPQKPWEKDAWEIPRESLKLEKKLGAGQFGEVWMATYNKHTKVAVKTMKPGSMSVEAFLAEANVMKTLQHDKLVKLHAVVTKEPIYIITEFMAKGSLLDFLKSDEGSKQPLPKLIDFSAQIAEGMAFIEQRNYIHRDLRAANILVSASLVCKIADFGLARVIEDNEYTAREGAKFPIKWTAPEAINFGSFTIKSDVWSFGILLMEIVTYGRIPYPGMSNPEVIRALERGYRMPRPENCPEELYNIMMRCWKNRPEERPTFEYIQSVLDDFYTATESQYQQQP
Chain of Insulin receptor-related protein (Homo sapiens) (P14616 27-742 limits assumed): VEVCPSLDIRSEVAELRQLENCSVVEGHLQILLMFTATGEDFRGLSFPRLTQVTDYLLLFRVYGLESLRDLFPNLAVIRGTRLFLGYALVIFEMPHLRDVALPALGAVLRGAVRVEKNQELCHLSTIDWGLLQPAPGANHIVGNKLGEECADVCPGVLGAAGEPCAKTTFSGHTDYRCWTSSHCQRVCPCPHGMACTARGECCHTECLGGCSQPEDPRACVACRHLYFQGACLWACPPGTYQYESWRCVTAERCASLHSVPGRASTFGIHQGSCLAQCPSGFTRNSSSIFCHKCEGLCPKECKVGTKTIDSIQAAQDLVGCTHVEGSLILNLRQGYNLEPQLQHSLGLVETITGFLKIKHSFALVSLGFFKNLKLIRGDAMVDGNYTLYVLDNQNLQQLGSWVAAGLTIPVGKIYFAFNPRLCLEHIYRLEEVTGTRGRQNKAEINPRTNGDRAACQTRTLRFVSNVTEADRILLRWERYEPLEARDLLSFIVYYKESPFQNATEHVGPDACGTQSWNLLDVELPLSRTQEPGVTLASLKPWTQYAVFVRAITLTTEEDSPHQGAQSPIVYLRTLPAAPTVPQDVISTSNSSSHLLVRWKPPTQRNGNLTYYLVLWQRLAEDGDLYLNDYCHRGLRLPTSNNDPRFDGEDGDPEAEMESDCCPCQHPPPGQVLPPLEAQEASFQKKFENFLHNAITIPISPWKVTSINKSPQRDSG
Chain of Insulin receptor-related protein (Homo sapiens) (P14616 747-1297 limits assumed): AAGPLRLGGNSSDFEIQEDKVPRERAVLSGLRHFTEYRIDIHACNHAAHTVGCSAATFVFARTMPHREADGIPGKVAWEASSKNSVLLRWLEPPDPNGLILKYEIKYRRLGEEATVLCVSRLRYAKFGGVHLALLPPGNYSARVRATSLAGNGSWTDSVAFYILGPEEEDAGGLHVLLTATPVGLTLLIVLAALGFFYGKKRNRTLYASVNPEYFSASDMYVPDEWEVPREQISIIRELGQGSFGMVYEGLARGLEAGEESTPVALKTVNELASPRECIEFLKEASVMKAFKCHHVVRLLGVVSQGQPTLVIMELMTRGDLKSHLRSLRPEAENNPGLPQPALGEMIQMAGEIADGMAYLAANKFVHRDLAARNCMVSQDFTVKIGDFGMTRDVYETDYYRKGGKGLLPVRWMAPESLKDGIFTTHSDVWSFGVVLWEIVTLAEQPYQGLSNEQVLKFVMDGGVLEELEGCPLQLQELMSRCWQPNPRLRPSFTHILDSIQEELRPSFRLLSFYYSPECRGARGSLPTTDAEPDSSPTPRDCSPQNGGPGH

As a reminder, the inhibition is the drop in the measured response relative to a control, in per cent. Consider `Cc1cccc2c1NC(=O)/C2=N\Nc1ccc(S(N)(=O)=O)cc1`, for which the inhibition in test [1] was 1.92%; in [2], 4.11%; in test [3], 6.57%; in test [4], 1.39%; in test [5], 2.37%; in test [6], 2.44%. Moreover, the inhibition in test [7] came out at 2.27%; in [8], 6.42%; in [9] it was 0.05%; in test [10], 1.75%; in test [11] it was 2.45%; in [12] it was 3.68%. The inhibition in test [13] amounted to 0.61%; in [14], 2.04%; in [15], 4%; in test [16], 0%; in [17], 4.14%; in test [18], 1.56%. The inhibition came to 1.84% in test [19] and 8.83% in test [20].
For `CNC(=O)c1cncc(/C=C/c2ccccc2Cl)c1`, the inhibition in test [1] was 6.88%; in test [2], 1.18%; in test [3], 11.3%; in [4], 6.84%; in [5], 5.76%; in test [6], -1.75%. Moreover, the inhibition in [7] is -1.65%; in test [8], -0.5%; in test [9], -1.16%; in [10] it was 1.6%; in test [11], 2.43%; in test [12], 1.61%. Moreover, the inhibition in test [13] worked out at 10.6%; in test [14] it was 0.26%; in test [15], 1.2%; in test [16] it was 1.51%; in test [17] it was 2.32%; in [18] it was 0.94%. In addition, the values for the inhibition in [19] and in test [20] were 8.36% and 0.25%, respectively.
Take `Fc1ccc(-c2nn3ccccc3c2-c2ccncc2)cc1`: the inhibition in [1] is 1.04%; in test [2], 1.96%; in test [3], 5.95%; in test [4] it was 0.6%; in [5], 0.31%; in test [6], 1.92%. Further, the inhibition is 4.03% in test [7]; -0.72% in test [8]; 0.71% in test [9]; 1.1% in test [10]; 1.56% in test [11]; 0.87% in test [12]. In addition, the inhibition in test [13] was -0.62%; in test [14] it was 0.36%; in test [15], 1.23%; in [16], -0.48%; in [17], 0.18%; in test [18], 3.84%. The inhibition in test [19] was 9.61%; in test [20], 1.23%.
As for `COc1cc2c(cc1Nc1nc(Nc3ccsc3C(N)=O)c3cc[nH]c3n1)N(C(=O)CN(C)C)CCC2(C)C`, the inhibition in test [1] came to 1.15%; in [2], 6.46%; in test [3] it was 12.9%; in test [4], 98.1%; in test [5], 97.1%; in test [6] it was 98.7%. Also, the inhibition in test [7] was determined as 98%; in test [8] it was 98%; in test [9] it was 97.9%; in test [10], 1.74%; in test [11], 3.88%; in [12], 4.13%. Further, the inhibition turned out to be 2.78% in test [13]; 0.97% in test [14]; 0.03% in test [15]; 0.41% in test [16]; 1.42% in test [17]; 8.34% in [18]. Further, the inhibition in test [19] turned out to be 14.1%; in [20] it was 18.8%.
Take `CCn1c(-c2nonc2N)nc2c(C#CC(C)(C)O)nc(OC[C@H](N)c3ccccc3)cc21`: the inhibition in test [1] is 4.61%; in [2], 2.17%; in [3], 9.34%; in [4], 6.38%; in [5], 2.6%; in test [6], 7.87%. Moreover, the inhibition in test [7] came out at 1.38%; in test [8] it was 0.82%; in [9], 2.71%; in test [10], 2.08%; in test [11], 1.49%; in test [12], 1.86%. Besides, the inhibition in test [13] is -0.29%; in test [14], -0.06%; in test [15], 1.71%; in test [16], -2%; in [17] it was -0.34%; in test [18] it was 59.6%. The inhibition is 96.1% in [19] and 3.94% in test [20].
Turning to `Cc1ccc2c(-c3ccnc(Nc4ccccc4)n3)c(-c3ccc(F)cc3)nn2n1`, the inhibition in test [1] is 68.9%; in test [2], 11.9%; in [3], 43.9%; in test [4], 1.92%; in [5], 5.18%; in test [6], 1.31%. In addition, the inhibition is 7.57% in test [7]; 4.42% in [8]; 2.61% in [9]; 1.54% in [10]; 2.3% in test [11]; 3.23% in [12]. Moreover, the inhibition is -5.84% in test [13]; 1.55% in [14]; 2.93% in [15]; -0.48% in [16]; 2.61% in test [17]; 21% in test [18]. Besides, the results for the inhibition in test [19] and in test [20] were 64% and 23.8%, respectively.

The values are drawn from ChEMBL document CHEMBL1961873, “Compounds: GSK PKIS; Assays: Nanosyn kinase panel” (2012).
